Screening data deposited in PubChem BioAssay by Broad Institute.
Shown are actives, neighbours in structure and some others; about 4% of the full set was active somewhere.
Wnt bcat act: Wnt/beta-catenin pathway activation. actives 1.2% (n = 300,000). activation, % at 9.35 µM. Wnt/beta-catenin reporter cell assay, activator, plate reader. AID 743398; in the data active means activation above about 30%, passing the limit was not always enough; inconclusive means no clear call, values can overlap the other calls;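 further: 0% = neutral control wells and 100% = positive control wells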
MITF TRPM1 HTS: increases MITF-driven TRPM1 promoter luciferase signal. actives 0.75% (n = 300,000). activation, % at 12.5 µM. SK-MEL-5 TRPM1-promoter luciferase, 24 h; % of positive control, neutral wells = 0;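 active means mean activation of at least 80% with every replicate also reaching 80%; inconclusive means mean reaches 80% but some replicate falls short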;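 further: 0% = neutral control wells and 100% = parthenolide positive control wells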
EBV LMP1 NFkB: reduces LMP1-driven NF-kappaB luciferase signal; LMP1-induced NF-kappaB luciferase reporter cells, luminescence; inhibition, % at 12.5 µM; actives 0.69% (n = 350,000); AID 504558; in the data active means inhibition above about 41%; inconclusive means no clear call, values can overlap the other calls;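 further: 0% = neutral control wells and 100% = reference inhibitor control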
esBAF inh: inhibitors of esBAF chromatin remodeling in mouse ES cells | Bmi1-luciferase knock-in reporter, 24 h; 100% = twice the neutral-well signal | reporter increase, % at 12.5 µM | actives 2% (n = 350,000) | AID 602393; in the data active means activation above about 40%; inconclusive means no clear call, values can overlap the other calls;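 further: 0% = median of the plate's neutral control wells and 100% = double that signal; a rise in the Bmi1 reporter signal indicates esBAF inhibition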
MITF TRPM1 inh: MITF TRPM1 promoter inhibition in SK-MEL-5 cells; SK-MEL-5 TRPM1 promoter luciferase, 24 h; inhibition, % at 12.5 µM; actives 0.83% (n = 330,000); AID 488899;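 active means mean inhibition across replicates of 60% or more, whatever share of single replicates reaches that level; inconclusive means some that reach 60%, reason not given; inactive means mean inhibition across replicates below 60%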
C2C12 statin: suppression of simvastatin myotoxicity; actives 0.78% (n = 330,000); C2C12 myotubes + simvastatin, ATP luminescence, 48 h; scaled: DMSO 0, geranylgeraniol control 100; rescue of ATP level, % at 7.49 µM;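 active means mean ATP rescue above about 67%, or every replicate alone reaching that limit, limit read from the data, passing the limit was not always enough; inconclusive means no clear call, values can overlap the other calls; inactive means mean under the limit and some replicate under it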;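 further: myotubes were challenged with 10 µM simvastatin during compound exposure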
Active calls of the source: *; ? = inconclusive; · = not tested or not shown.

SMILES | Wnt bcat act | MITF TRPM1 HTS | EBV LMP1 NFkB | esBAF inh | MITF TRPM1 inh | C2C12 statin
CCOC(=O)c1cnc(SCc2ccc(C(C)(C)C)cc2)nc1N | · | · | -2 | -2 | -18 | 4
O=C(N/N=C/C(Cl)=C/c1ccccc1)c1ccco1 | 12 | 80 | -29 | 70* | -78 | 0
COc1ccc(CNC(=O)CN2C(=O)NC(c3ccccc3)(c3ccccc3)C2=O)cc1OC | 0 | -14 | 7 | -4 | 13 | 13
Cc1ccccc1-c1cnc2c(c1)C(=O)N([C@@H](C)CO)C[C@H](C)[C@@H](CN(C)CC1CCCC1)O2 | · | · | · | -3 | · | -79
Cn1ncc2c(O/N=C(\N)c3ccc(C(C)(C)C)cc3)ncnc21 | · | · | -59 | · | 80* | ·
Cc1cccc(Cn2c(N3CCN(C)CC3)nc3c2c(=O)[nH]c(=O)n3C)c1 | -1 | · | -3 | -4 | -11 | 4
c1ccn2c(c1)nc1c2nc2ccccn21 | 13 | 38 | -16 | ? | -36 | 168*
Nc1cc(S(=O)(=O)Nc2ccc(Br)cc2)ccc1Cl | -4 | 0 | -1 | · | -11 | ·
Fc1cccc(Cl)c1/C=N/n1c(-c2cccnc2)n[nH]c1=S | -3 | -6 | 52* | · | -1 | ·
Cc1nsc(N)c1C(=O)O | 1 | 4 | 4 | 0 | -1 | 20
COc1ccccc1N1CCN(/N=C\c2ccc(C)o2)CC1 | 42* | 54 | -6 | · | -51 | ·
O=C(O)c1cnn(-c2nc(-c3ccc(Cl)cc3)cs2)c1C(F)(F)F | 10 | 68 | -17 | 76* | -73 | 6
COc1cccc(-c2cc(C(=O)N3CCCCC3C)no2)c1 (stereo not drawn) | · | ? | -35 | 10 | -79 | -6
Cc1cccnc1NC(=O)Nc1cccc(Cl)c1 | 26 | 91* | -25 | ? | -95 | 21
COc1ccc(C)cc1NC(=O)C1CCCN1C(=O)OCc1ccccc1 (stereo not drawn) | · | -7 | -3 | -2 | 9 | 132*
CCC(=O)Nc1cccc(NC(=O)c2cc3ccccc3o2)c1 | -3 | · | -18 | 38 | -57 | -4
Cc1nc(NC(=O)c2ccc(Br)o2)ccc1Br | 0 | 21 | -19 | · | -22 | ·
O=C(NCC[C@H]1CC[C@H](NC(=O)Nc2cc(F)ccc2F)[C@H](CO)O1)Nc1ccc(Cl)cc1 | · | · | · | 43* | · | -6
O=[N+]([O-])c1nn(-c2ccc3c(c2)OCCO3)n(O)c1=Nc1ccccc1 | -11 | -85 | 75* | · | 86* | ·
CCc1ccc(NC(=O)c2cnc3n(c2=O)CCS3)cc1 | 10 | 34 | -14 | 61* | -40 | 3
Cc1ccc(C(=O)O)cc1NC(=S)NC(=O)c1ccc(-c2ccccc2)cc1 | 11 | 18 | -2 | 62* | -14 | 3
CC(=O)OCCCNc1cc(SCc2ccco2)c2nonc2c1[N+](=O)[O-] | · | -9 | 13 | · | 6 | ·
O=C(Oc1ccc(-c2ccccc2)cc1)N1CCOCC1 | · | 86* | -16 | 62* | -93 | -36
Cc1cc(C)nc(-n2nc(C)c(Sc3ccc(F)cc3)c2N)n1 | 21 | 56 | -19 | 137* | -59 | -7
O=C(CSc1nc2c(cnn2-c2ccc(F)cc2)c(=O)[nH]1)N1CCOCC1 | 1 | -7 | 0 | -12 | 7 | -3
SMILES | Wnt bcat act | MITF TRPM1 HTS | EBV LMP1 NFkB | esBAF inh | MITF TRPM1 inh | C2C12 statin
Oc1ccc(Cc2ccccc2)c2cccnc12 | -1 | · | · | -32 | · | -10
COc1cccc(N2CCN(c3ncccn3)CC2)c1 | · | 64 | -3 | 43* | -57 | -1
Cc1ccc(C(=O)NCCn2cc(SCC(=O)Nc3cc(C)on3)c3ccccc32)cc1 | -11 | · | -18 | 58* | · | 2
CN(c1ncnc(N)c1[N+](=O)[O-])C1CCCCC1 | -1 | 39 | 38 | -10 | -45 | ?
O=C1Nc2ccccc2N=C(c2ccccc2)C1Br (stereo not drawn) | 2 | -4 | 10 | · | 7 | ·
O=C(COc1cc(=O)n2c(n1)SCCC2)c1ccccc1 | 1 | 11 | -3 | 14 | -9 | 114*
Cc1ccc2c(Cl)c(C(=O)NCCc3ccccc3)sc2c1 | · | 106* | -12 | · | -103 | ·
CCOc1ccc(C(F)(F)F)cc1NC(C)=O | -1 | · | 0 | -7 | -6 | 96*
Cc1nn(Cc2c(Cl)cccc2Cl)c(C)c1NC(=O)c1cn(-c2ccccc2)nc1-c1ccccc1 | · | -87 | -87 | · | 87* | ·
Cc1cc(C)c2[nH]c(O)c(N=NC3=NC(=O)CS3)c2c1 | 5 | 17 | 4 | -2 | -13 | 5
N#CC1=C(N)N2C(=C(C#N)C1c1cccc(Br)c1)Nc1ccccc12 (stereo not drawn) | -34 | -46 | 52* | · | 51 | ·
O=C(CSc1nc2cc(Cl)ccc2o1)N1CCOCC1 | · | 11 | -14 | 17 | -11 | -15
CC1CCCCN1CCCNC(=O)C1CCN(c2nnc(-n3cccc3)s2)CC1 (stereo not drawn) | -3 | 10 | 3 | 3 | -9 | 1
COC(=O)c1ccc(N2OC3(C)C=CC2CC3)cc1 (stereo not drawn) | 13 | 58 | -20 | 63* | -55 | -8
CC(C)CC1Nc2ncnc(N3CCN(c4ccccc4)CC3)c2N(Cc2ccccc2)C1=O (stereo not drawn) | -3 | 0 | -17 | 4 | 6 | -1
COCC(C)n1c(C)cc(C(=O)COC(=O)c2n[nH]c3ccccc23)c1C (stereo not drawn) | · | 8 | 25 | · | -8 | ·
O=C(NCCN1CCCC1)c1ccc(Cn2c(=S)[nH]c3ccc(Br)cc3c2=O)cc1 | -2 | 1 | -8 | 3 | -1 | -10
O=C(Oc1ccccc1N1C(=O)C2CCCCC2C1=O)c1ccc(Cl)cc1 (stereo not drawn) | · | 0 | -4 | -5 | 0 | 1
CC(=O)NC(CCS(C)(=O)=O)C(=O)Nc1ccc(Cl)c(Cl)c1 (stereo not drawn) | -1 | -9 | 55* | 2 | 12 | -5
COc1cccc(CNC(=O)COC(=O)/C(C#N)=C/c2ccc(N(C)C)cc2)c1 | 3 | 4 | -2 | -5 | -2 | -1
O=C(Nc1cccc(C(F)(F)F)c1)C1CCN(S(=O)(=O)c2cnc[nH]2)CC1 | -14 | -3 | -3 | -7 | 4 | 107*
Cc1noc(C)c1NC(=O)Nc1ccc2c(c1)C(=O)N([C@H](C)CO)C[C@H](C)[C@@H](CN(C)Cc1ccc(C(F)(F)F)cc1)OCCCC[C@@H](C)O2 | · | · | · | 1 | · | ·
CC(=O)Nc1cccc(-c2nc3ccccc3[nH]2)c1 | 0 | 2 | -8 | 15 | -6 | -7
O=C(NC(Cc1c[nH]c2ccccc12)C(=O)OCC(=O)c1cccc2ccccc12)c1cccs1 (stereo not drawn) | · | -3 | -5 | · | 4 | ·
Clc1cccc(CNc2ccn3nc(-c4cccc(Cl)c4)cc3n2)c1 | -3 | · | · | 58* | · | 3
SMILES | Wnt bcat act | MITF TRPM1 HTS | EBV LMP1 NFkB | esBAF inh | MITF TRPM1 inh | C2C12 statin
COc1ccc(NC(=O)c2csc3c2CCCCC3)c(OC)c1 | -2 | 11 | 3 | · | -14 | ·
CCOc1ccc(NC(=O)c2cc3ccccc3cc2O)cc1 | 12 | 71 | -31 | 44 | -69 | -35
O=C(O)CCn1c2ccccc2c2nc3ccccc3nc21 | 2 | · | -16 | 50* | -25 | -1
CCc1nc(SCc2ccc(Cl)cc2)n[nH]1 | 13 | 12 | 0 | · | -8 | ·
Cn1c(=O)[nH]c(=O)c2c1nc(N)n2Cc1ccccc1 | 8 | 18 | · | 3 | -23 | 7
O=C(C1CCN(S(=O)(=O)c2cccc([N+](=O)[O-])c2)CC1)N1CCOCC1 | -3 | -2 | -9 | · | 3 | ·
